# NTMT1 inhibitor: Primary qHTS for Inhibitors of N-terminal methyltransferase 1 (NTMT1): MTaseGlo Assay; NTMT1 MTase-Glo SAH luminescence, purified enzyme; Potency, µM (top dose mostly 114 µM), without a hit: top-dose activity change, negative = inhibition, most hits filed as inhibitors; 2.5% of 59,000 active;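 further: plate controls were DMSO vehicle for no effect and no enzyme for full effect; nearly all actives have a fitted effect of over 65% in size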
# Target sequence (Q9BV86 whole entry, looked up): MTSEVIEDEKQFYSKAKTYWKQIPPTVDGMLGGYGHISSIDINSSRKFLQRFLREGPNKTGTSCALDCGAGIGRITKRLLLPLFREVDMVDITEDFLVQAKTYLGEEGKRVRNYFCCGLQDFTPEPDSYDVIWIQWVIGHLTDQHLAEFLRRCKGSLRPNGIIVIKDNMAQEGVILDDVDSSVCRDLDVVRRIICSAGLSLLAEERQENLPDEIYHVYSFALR
# HTT-AS promoter: Primary qHTS for Identification of Small Molecule Activators of Huntingtin-Antisense Promoter Activity | HEK293 HTT-AS promoter firefly luciferase reporter, 24 h; response scale: percent change from vehicle, -100% = no light | Potency, µM (doses to about 57.5 µM), for the others: at the highest dose activity change, positive = activation, most hits filed as activators | 0.24% of 48,000 active; further: nearly all actives have a fitted effect of over 55% in size
#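 HEK293 Fluc reporter, 2,500 cells/well, 24 h pre-culture; cpds up to 57.5 uM final, 24 h 37 degrees C; Dual-Glo, 10 min RT; normalized vehicle = 0%, zero RLU = -100%.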
# HTT prom inh: Primary qHTS for Identification of Small Molecule Inhibitors of Huntingtin Promoter Activity | AID 1508623, 2021 | 0.93% of 48,000 active | Potency, µM (series often up to 57.5 µM), for the others: at the top dose activity change, negative = inhibition, usual class: inhibitors | HEK293 HTT promoter firefly luciferase reporter, 24 h; further: nearly all actives have a fitted effect of over 50% in size
#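 Luminescence was read after Dual-Glo reagent and a 10 min room-temperature incubation. Values were normalized to vehicle (0% activity) and zero RLU (-100% activity). Reporter HEK293 cells had been exposed to compounds (up to 57.5 uM final) for 24 h.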
# Active calls of the source: *; ? = inconclusive; . = no result given; ! = a repeat was not active; [ ] = remark or other dose. The sample as a whole holds a higher share of hits than the screen did. The call rests on the fitted dose curve; in most records, active means well fitted curve in the direction sought with a large enough effect; inconclusive means small, poorly fitted or top-dose-only effect, or another doubt; inactive means no such curve, though single readings can be large; an effect the other way counts as inactive or inconclusive. Potency means the concentration at half of the fitted maximal effect.
SMILES,NTMT1 inhibitor,HTT-AS promoter,HTT prom inh
COc1ccc(CNS(=O)(=O)c2cc(C(=O)Nc3cc(Cl)cc(Cl)c3)ccc2F)cc1,10.5%,-31.0%,?
CCOC(=O)C1=C(CN2CCN(c3ccc(C)cc3C)CC2)NC(=O)NC1c1ccc(OC)cc1 (stereo not given),-0.1%,-37.1%,28.2µM*
Cc1ccc(/C=C/c2onc(C)c2S(=O)(=O)N2CCC(C(=O)N3CCC(N(C)C(C)C)CC3)CC2)cc1,79.4µM*,-14.0%,-21.4%
CCOc1ccc(-c2cc(C(=O)N3CCN(c4cccc(C(F)(F)F)c4)CC3)c3ccccc3n2)cc1,-15.5%,26.0%,-2.1%
CCOc1ccc(CCNC(=O)c2ccc3nc(N4CCC(C)CC4)sc3c2)cc1OCC,?,-77.0%,?
COc1ccccc1CNS(=O)(=O)c1cc(C(=O)Nc2cccc(C(F)(F)F)c2)ccc1F,1.5%,-46.9%,28.2µM*
CC(C)=CCC/C(C)=C/CO[C@@H]1O[C@H](CO[C@@H]2O[C@@H](CO)[C@H](O)[C@H]2O)[C@@H](O)[C@H](O)[C@H]1O,-10.1%[29.8 µM],.,.
Cc1ccc(S(=O)(=O)Nc2cc(C)ccc2C(=O)Nc2nc(-c3ccccc3)cs2)cc1,-6.9%,.,.
O=C(NCCc1nc2ccccc2n1CCCc1ccccc1)C1CCCCC1,-1.5%,.,.
CN1C(=O)NC(c2ccccc2Cl)C2=C1CCCC2=O (stereo not given),5.4%,.,.
CCN1C(=O)N2Cc3cc(OC)cc(OC)c3[C@@H](C)C=C2C12CCN(Cc1cc(C)cc(C)c1)CC2,21.0%,.,.
CCCc1nnc(NC(=O)c2cc(=O)c3ccccc3o2)s1,1.5%,3.98µM*,47.5%
COc1ccc(N2CCN(C(=O)Cc3coc4ccc(C)cc34)CC2)cc1,15.5%,0.6%,20.8%
COc1cc(O)c2c(c1)/C=C/C[C@H](O)[C@H](O)C(=O)/C=C\C[C@H](C)OC2=O,25.1µM*,.,.
Cc1cc(N2CCC(C)CC2)nc2ccc(NC(=O)/C=C/c3cccc(Cl)c3)cc12,-1.0%,-9.6%,2.3%
Cc1ccc(NC(=O)CN2C(=O)N/C(=C\c3cccn3-c3cccc(-c4nn[nH]n4)c3)C2=O)cc1,-0.5%,.,.
CCN(CC)CCOc1ccccc1C(=O)CCc1ccccc1,23.7%[57.5 µM],-14.4%,-7.4%
CC(C)c1ccc2oc3nc(N)c(C(=O)O)cc3c(=O)c2c1,31.6µM*,?,28.5%
Clc1ccc(CN[C@H]2CCN(c3ncc(Br)cn3)C2)c(Cl)c1,-3.4%[57.5 µM],.,.
CCN(CC)CCOc1ccc(C(=C(Cl)c2ccccc2)c2ccccc2)cc1,-24.6%[57.5 µM],24.3µM*,-9.3%
COc1cc(C)c(/C=C/C(C)=C/C=C/C(C)=C/C(=O)O)c(C)c1C,79.4µM*,.,.
N[C@H](Cc1ccccc1)C(=O)Nc1ccc(Cl)cc1C(=O)c1ccc[nH]1,28.2µM*,.,.
CCc1oc2ccccc2c1C(=O)c1cc(I)c(O)c(I)c1,20µM*,-25.5%,-11.8%
Cc1[nH]c2ccc(C(=O)NCCc3ccccc3Cl)cc2c1C,89.1µM*,?,33.7%
C=C/C=C/[C@@H]1OC[C@H](/C=C/C=C/C)[C@H]1O,7.0%,.,.
SMILES,NTMT1 inhibitor,HTT-AS promoter,HTT prom inh
O=C(C1CC1)N1CCc2cc(Br)cc(S(=O)(=O)Nc3ccc(F)c(F)c3)c21,17.5%,-85.7%,?
[O-][n+]1ccccc1SSc1cccc[n+]1[O-],5.01µM*,-74.5%[25.1 µM],?
COc1cc(Oc2ccnc3cc(OC)c(OC)cc23)ccc1NC(=O)NC(C)c1nccs1 (stereo not given),79.4µM*!,-24.6%,-13.5%
O=S(=O)(Nc1nccs1)c1ccc(NCc2cc(F)ccc2O)cc1,0.0%,.,.
Cc1ccc(-n2ncc(C(=O)N3CCN(c4cccc(C)c4C)CC3)c2C2CCNCC2)c(C)c1,79.4µM*,-10.0%,-5.0%
O=C1NS(=O)(=O)c2cc(Br)ccc21,14.3%,.,.
COc1ccc(N2CCN(C(=O)Nc3cccc(C(F)(F)F)c3)CC2)cc1,?,-22.3%,?
O=C(Cc1ccccc1)Nc1nnc(CCSCCc2nnc(NC(=O)Cc3ccccc3)s2)s1,13.6%,.,.
Cc1ccc(CNC(=O)Nc2cc(C(=O)NCc3ccc(C(C)C)cc3)ccc2N2CCCC2)cc1,0.0%,-12.9%,?
CCCCOc1ccc(CNC(=O)c2ccc(-c3nc(CN4CCc5ccccc54)c(C)o3)cc2)cc1,9.0%,-23.0%,-23.8%
Cc1onc(-c2c(F)cccc2Cl)c1C(=O)Nc1ccc(OC(C)C)cc1,-2.1%,-8.0%,-13.3%
O=C(C1OC1/C=C/c1ccc2c(c1)OCO2)N1CCCCC1 (stereo not given),4.9%[57.5 µM],.,.
C=C1c2cccc(O)c2C(O)=C2C(=O)[C@]3(O)C(O)=C(C(N)=O)C(=O)[C@@H](N(C)C)[C@@H]3[C@@H](O)[C@H]12,25.1µM*,-9.6%,-6.4%
COc1cc2nc(NC(=O)c3ccc(S(=O)(=O)N4CCc5ccccc54)cc3)sc2cc1OC,2.2%,-40.9%,12.6µM*
C=C1CCC2C(C)(CO[C@@H]3O[C@H](CO)[C@@H](O)[C@H](O)[C@H]3O)C(O)CCC2(C)C1C(=O)CC1=CCOC1=O (stereo not given in full),19.6%[29.8 µM],.,.
Nc1cc(COc2c(Cl)cc(C[C@H](N)C(=O)O)cc2Cl)c2oc(-c3ccccc3)nc2c1,-2.1%,.,.
CC(C)c1ccc(NC(=O)c2ccc(F)c(S(=O)(=O)N3CCN(c4ccccc4F)CC3)c2)cc1,14.3%,-12.5%,?
CCc1ccc2occ(CC(=O)Nc3c(C(=O)c4ccc(C)cc4)oc4ccccc34)c2c1,-0.3%,-5.1%,-8.1%
COc1ccccc1NC(=O)c1c(NC(=O)c2cccs2)sc2c1CCC(C(C)(C)C)C2 (stereo not given),21.5%,7.9%[11.5 µM],-11.4%[11.5 µM]
CC1=C(C(=O)NC2CCCCC2)C(c2ccccc2Br)N=C(Nc2nc3ccccc3o2)N1 (stereo not given),4.6%[57.5 µM],.,.
Cc1ccc(S(=O)(=O)Nc2cccc(C(=O)Nc3nc(-c4ccccc4)cs3)c2Cl)cc1,6.5%,.,.
COc1ccccc1-c1noc(-c2ccc(N3CCN(c4ccccc4)CC3)c([N+](=O)[O-])c2)n1,?,-14.2%,-16.3%
OCCN1CCN(c2ncnc3c2cnn3-c2cccc(Cl)c2)CC1,?,?,19.6%
COc1cccc(-c2nc(CS(=O)CC(=O)N3CCN(c4cccc(C(F)(F)F)c4)CC3)c(C)o2)c1 (stereo not given),-3.6%,-28.0%,?
COc1cc2ncnc(Nc3cccc(O)c3)c2cc1OC,-9.5%[57.5 µM],.,.
Cc1nc2c(-c3ccccc3)c(C)[nH]n2c(=O)c1Cc1ccc(Br)cc1,?,-65.5%,12.6µM*
O=C(Nc1cccc(Cl)c1)c1ccc(F)c(S(=O)(=O)N2CCC3(CC2)OCCO3)c1,-5.8%,-22.9%,?
CC(=O)c1ccccc1-c1ncc(C)c(NCC2CCN(c3cccnc3)CC2)n1,4.5%[57.5 µM],.,.
Cc1ccc(OCCn2c(CCNC(=O)c3cccc(C#N)c3)nc3ccccc32)cc1,10.5%,.,.

# Screening results as filed in PubChem BioAssay.
